# “And” between values parts separate entries of the source, which are not always exact repeats. Equal values may be shown once. Inconclusive results are not listed. A call without a number means that no potency is given here. A structure can be active in one record and inactive in another. The source made the active and inactive calls. Unless noted, calls follow the shape of the dose curve; as a rule, active = well fitted curve in the direction sought with a large enough effect in the repeat runs; inconclusive = weak or mixed curves; inactive = no such curve, though single readings can be large; an effect the other way counts as inactive or inconclusive.
# What was measured:
# [1] = qHTS assay to identify small molecule agonists of the estrogen receptor alpha (ER-alpha) signaling pathway in the presence of an antagonist - cell viability counter screen (AID 1259386);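 also: series mostly up to about 92 µM; cells exposed to compounds for 22 h at 37 °C before the viability read; nearly all actives have a fitted effect of over 30% in size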
# Outline: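 ICI-182,780 at 10.0nM final accompanies the compound titration (15 concentrations, 22hr, 37C) on VM7Luc4E2 cells. The CellTiter-Fluor fluorescence readout runs in the same wells as the luciferase assay.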
# [2] = target: Progesterone receptor (Homo sapiens) (UniProt P06401); assay: qHTS assay to identify small molecule agonists of the progesterone receptor (PR) signaling pathway (AID 1346784; calls by dose curve; also: nearly all actives have a fitted effect of over 30% in size; also: potency is read from the fitted curve at half-maximal effect)
# Chain of Progesterone receptor (Homo sapiens) (P06401 whole entry, looked up): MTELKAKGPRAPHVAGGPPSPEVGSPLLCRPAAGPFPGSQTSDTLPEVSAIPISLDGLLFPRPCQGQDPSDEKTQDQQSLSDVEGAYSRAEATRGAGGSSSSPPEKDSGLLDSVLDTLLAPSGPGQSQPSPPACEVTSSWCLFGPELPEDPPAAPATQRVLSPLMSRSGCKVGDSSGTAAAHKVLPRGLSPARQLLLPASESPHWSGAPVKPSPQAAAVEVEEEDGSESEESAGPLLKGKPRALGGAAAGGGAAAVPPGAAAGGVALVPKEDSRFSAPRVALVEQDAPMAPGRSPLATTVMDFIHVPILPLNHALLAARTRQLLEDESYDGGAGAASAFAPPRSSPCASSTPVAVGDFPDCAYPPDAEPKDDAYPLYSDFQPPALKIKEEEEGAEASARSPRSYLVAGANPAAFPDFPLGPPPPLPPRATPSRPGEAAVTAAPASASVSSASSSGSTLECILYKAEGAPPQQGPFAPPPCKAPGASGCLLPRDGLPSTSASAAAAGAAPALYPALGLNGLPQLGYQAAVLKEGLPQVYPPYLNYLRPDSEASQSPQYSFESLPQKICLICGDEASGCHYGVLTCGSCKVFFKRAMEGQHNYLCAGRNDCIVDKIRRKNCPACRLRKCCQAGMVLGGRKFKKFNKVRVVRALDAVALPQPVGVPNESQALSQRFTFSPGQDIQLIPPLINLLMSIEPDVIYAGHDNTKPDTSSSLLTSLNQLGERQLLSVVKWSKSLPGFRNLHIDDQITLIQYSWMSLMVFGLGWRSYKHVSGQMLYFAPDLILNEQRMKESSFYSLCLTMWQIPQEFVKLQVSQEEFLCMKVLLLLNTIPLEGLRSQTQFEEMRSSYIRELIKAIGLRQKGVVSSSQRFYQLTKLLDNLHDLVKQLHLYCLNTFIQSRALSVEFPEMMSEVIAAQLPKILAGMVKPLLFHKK
# Outline: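 Beta-lactamase reporter read-out: after 16 hr compound treatment at 37C and a further 2 hr at room temperature with LiveBLAzer B/G FRET substrate, fluorescence was measured in PR-UAS-bla HEK 293T cells grown in 2% charcoal-stripped serum.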
# [3] = target: Progesterone receptor (Homo sapiens) (UniProt P06401); assay: qHTS assay to identify small molecule antagonists of the progesterone receptor (PR) signaling pathway (AID 1346795; active = well fitted inhibition curve with a large enough effect in the signal ratio in the repeat runs, not every such curve was filed as active; the % refers to the signal ratio; also: potency is read from the fitted curve at half-maximal effect)
# Outline: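 Read-out is fluorescence from the LiveBLAzer B/G FRET substrate, cleaved by a UAS-controlled beta-lactamase in PR-UAS-bla HEK293T cells after 16 hr exposure to compound plus 1 nM promegestone (final), followed by 2 hr at room temperature.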
# [4] = qHTS assay to identify small molecule antagonists of the progesterone receptor (PR) signaling pathway - cell viability counter screen (AID 1346798);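 also: HEK293T PR-UAS-bla cells stimulated with the agonist R5020; series mostly up to about 92 µM; nearly all actives have a fitted effect of over 50% in size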
# Outline: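 HEK293T PR-UAS-bla, 2% charcoal-stripped FBS; 4 hr pre-plate; cpd + R5020, 16 h 37C; LiveBLAzer read first; then CellTiter-Glo 30 min RT, luminescence.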
# [5] = qHTS assay to identify small molecule antagonists of the TGF-beta/Smad signaling pathway - cell viability counter screen (AID 1346824); also: nearly all actives have a fitted effect of over 50% in size
# Outline: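 SBE-bla HEK 293T cells were plated overnight at 37 C, then given compounds in DMSO plus TGF-beta1 (added as 0.25 ng/mL solution) for 5 hr. After the bla read, CellTiter-Glo was added to the same wells and luminescence read after 30 min at room temperature.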
# [6] = qHTS assay to identify small molecule agonists of the TGF-beta/Smad signaling pathway - cell viability counter screen (AID 1346829); also: top concentration of the series differs between compounds; nearly all actives have a fitted effect of over 45% in size
# Outline: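 HEK 293T SBE-bla line, 5 hr compound exposure at 37 C, multiplexed CellTiter-Glo viability read by luminescence.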
# [7] = target: Thyrotropin-releasing hormone receptor (Homo sapiens) (UniProt P34981); assay: qHTS assay to identify small molecule antagonists of the thyrotropin-releasing hormone receptor (TRHR) signaling pathway (AID 1346877; active = well fitted inhibition curve with a large enough effect in the repeat runs, not every such curve was filed as active; also: series mostly up to about 51 µM)
# Chain of Thyrotropin-releasing hormone receptor (Homo sapiens) (P34981 whole entry, looked up): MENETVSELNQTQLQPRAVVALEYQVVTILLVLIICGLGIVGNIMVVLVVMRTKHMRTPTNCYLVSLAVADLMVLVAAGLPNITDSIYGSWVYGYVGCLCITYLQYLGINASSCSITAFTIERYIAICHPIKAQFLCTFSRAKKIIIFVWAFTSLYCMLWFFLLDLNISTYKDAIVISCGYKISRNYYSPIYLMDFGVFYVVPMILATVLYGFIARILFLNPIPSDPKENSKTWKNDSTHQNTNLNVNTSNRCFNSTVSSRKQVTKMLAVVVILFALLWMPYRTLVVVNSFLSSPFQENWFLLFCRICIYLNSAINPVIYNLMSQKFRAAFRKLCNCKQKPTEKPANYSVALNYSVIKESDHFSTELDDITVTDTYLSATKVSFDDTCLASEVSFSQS
# Outline: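 Screening used HEK293 cells engineered with TRHR, with a brief 5 min room-temperature compound exposure preceding addition of TRH to 1 nM. The read-out was kinetic calcium-dye fluorescence, concentration-response from 15 doses in triplicate.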
# [8] = target: Thyrotropin-releasing hormone receptor (Homo sapiens) (UniProt P34981); assay: qHTS assay to identify small molecule agonists of the thyrotropin-releasing hormone receptor (TRHR) signaling pathway (AID 1346891; calls by dose curve; also: series mostly up to about 58 µM)
# Outline: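 Intracellular calcium rise, read as fluorescence every second for 3 min, served as the agonist signal in dye-loaded HEK293 cells expressing TRHR; each compound ran at 15 concentrations in triplicate.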
# [9] = Human pregnane X receptor (PXR) small molecule agonists, qHTS cell viability counter screen (AID 1346977); also: nearly all actives have a fitted effect of over 50% in size
# Outline: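 PXR-Luc HepG2, 2,000 cells/well, 5% charcoal-stripped FBS; 5hr settle; cpd 24hr, 37C/5% CO2; CellTiter-Fluor at 23hr, read 1hr later (fluorescence).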
# [10] = Caspase-3/7 induction in HepG2 cells by small molecules, qHTS assay (AID 1346978); also: nearly all actives have a fitted effect of over 15% in size
# Outline: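 Wild-type HepG2 cells (2,000/well) were settled 5 h at 37 C, 5% CO2, then exposed to compounds in DMSO for 17 h. Caspase-3/7 activity was read by luminescence 30 min after adding Caspase-Glo 3/7 reagent at room temperature.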
# [11] = Caspase-3/7 induction in CHO-K1 cells by small molecules, qHTS cell viability counter screen (AID 1346979); also: nearly all actives have a fitted effect of over 35% in size
# Outline: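 Cells (CHO-K1, wild type) are plated at 1,500 per well and incubated 5hr. Test compounds in DMSO are then pinned in, followed by 16hr at 37C and 5% CO2. Viability is read by CellTiter-Fluor fluorescence after 1hr.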
# [12] = Caspase-3/7 induction in CHO-K1 cells by small molecules, qHTS assay (AID 1346980); also: nearly all actives have a fitted effect of over 15% in size
# Outline: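 Wild-type cells were seeded at 1,500 per well and settled 5 hr at 37 C, 5% CO2, then exposed to DMSO-dissolved compounds for 17 hr. Caspase-Glo 3/7 reagent was added, and luminescence was read after 30min at room temperature.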
# [13] = Caspase-3/7 induction in HepG2 cells by small molecules, qHTS cell viability counter screen (AID 1346981); also: series mostly up to about 92 µM; nearly all actives have a fitted effect of over 30% in size
# Outline: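 Multiplexed with the caspase-3/7 assay: HepG2 cells, 16 hr compound treatment, CellTiter-Fluor viability detection by fluorescence.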
# [14] = target: Nuclear receptor subfamily 1 group I member 2 (Homo sapiens) (UniProt O75469); assay: Human pregnane X receptor (PXR) small molecule agonists, qHTS assay (AID 1346982); also: nearly all actives have a fitted effect of over 35% in size; also: potency is read from the fitted curve at half-maximal effect
# Chain of Nuclear receptor subfamily 1 group I member 2 (Homo sapiens) (O75469 whole entry, looked up): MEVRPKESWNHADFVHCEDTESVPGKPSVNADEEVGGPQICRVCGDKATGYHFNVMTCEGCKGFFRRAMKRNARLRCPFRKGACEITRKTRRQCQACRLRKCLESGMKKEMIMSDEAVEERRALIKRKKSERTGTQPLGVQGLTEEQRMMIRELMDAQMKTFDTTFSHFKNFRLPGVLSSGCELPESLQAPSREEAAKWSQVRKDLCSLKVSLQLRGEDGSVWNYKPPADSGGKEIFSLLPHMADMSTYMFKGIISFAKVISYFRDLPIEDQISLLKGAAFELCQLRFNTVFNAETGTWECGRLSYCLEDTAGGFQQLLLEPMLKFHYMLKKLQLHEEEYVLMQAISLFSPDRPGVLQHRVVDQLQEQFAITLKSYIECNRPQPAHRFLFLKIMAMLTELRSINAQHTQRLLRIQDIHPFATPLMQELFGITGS
# Outline: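 We seeded PXR-Luc HepG2 cells in assay medium containing 5% charcoal-stripped FBS, added compounds 5 hr later, incubated 24 hr, and read luminescence with ONE-Glo reagent.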
# [15] = target: Acetylcholinesterase (Homo sapiens) (UniProt P22303); assay: Acetylcholinesterase (AChE) small molecule antagonists: colormetric cell-based qHTS assay (AID 1347395; calls by dose curve; also: nearly all actives have a fitted effect of over 30% in size; also: potency is read from the fitted curve at half-maximal effect)
# Chain of Acetylcholinesterase (Homo sapiens) (P22303 whole entry, looked up): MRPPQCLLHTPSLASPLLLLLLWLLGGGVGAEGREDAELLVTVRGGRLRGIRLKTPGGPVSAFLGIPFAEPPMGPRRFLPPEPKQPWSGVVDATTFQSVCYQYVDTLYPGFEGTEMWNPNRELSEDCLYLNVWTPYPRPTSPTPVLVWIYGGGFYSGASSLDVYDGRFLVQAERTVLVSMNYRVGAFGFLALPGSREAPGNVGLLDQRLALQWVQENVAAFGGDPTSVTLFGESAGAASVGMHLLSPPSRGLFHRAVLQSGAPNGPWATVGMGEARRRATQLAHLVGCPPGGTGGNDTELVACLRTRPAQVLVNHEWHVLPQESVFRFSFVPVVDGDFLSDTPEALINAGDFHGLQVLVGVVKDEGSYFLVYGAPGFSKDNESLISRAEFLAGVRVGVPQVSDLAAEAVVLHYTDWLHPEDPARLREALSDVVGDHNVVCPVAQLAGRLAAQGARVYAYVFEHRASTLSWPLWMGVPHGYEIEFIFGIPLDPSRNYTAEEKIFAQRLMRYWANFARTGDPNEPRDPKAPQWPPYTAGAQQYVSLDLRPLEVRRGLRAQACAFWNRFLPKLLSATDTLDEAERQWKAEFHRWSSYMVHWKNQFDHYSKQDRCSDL
# Outline: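 Colorimetric read-out: DTNB detects thiocholine released when cellular AChE in SH-SY5Y cells hydrolyses acetylthiocholine. Cells attached overnight, received compound for 30 min at 37 C, then substrate mix for 90 min at 37 C.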
# [16] = qHTS assay to identify small molecule agonists of the progesterone receptor (PR) signaling pathway - cell viability counter screen (AID 1346799; calls by dose curve; also: nearly all actives have a fitted effect of over 45% in size; also: potency is read from the fitted curve at half-maximal effect)
# Outline: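 Luminescence from CellTiter-Glo, added after the beta-lactamase FRET read in the same wells, gave cytotoxicity in PR-UAS-bla HEK293T cells treated with compounds for 16 hr at 37C.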
# [17] = qHTS assay to identify small molecule agonists of the TGF-beta/Smad signaling pathway (AID 1346859; active = well fitted activation curve with a large enough effect in the signal ratio in the repeat runs, not every such curve was filed as active; the % refers to the signal ratio; also: series mostly up to about 77 µM)
# Outline: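 SBE-bla HEK 293T, 4,000 cells/well, plated o/n; cpd in DMSO, 5 hr, 37 C/5% CO2; B/G FRET substrate 2 hr RT; ex 405, em 460/530 nm.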
Structure (SMILES),Potency [1],Potency [2],Potency [3],Potency [4],outcome [5],Potency [6],Potency [7],outcome [8],Potency [9],outcome [10],Potency [11],outcome [12],Potency [13],Potency [14],Potency [15],Potency [16],outcome [17]
O=c1[nH]c2ccccc2o1,inactive,inactive,inactive,inactive,inactive,inactive,inactive,inactive,inactive,inactive,inactive,inactive,inactive,inactive,inactive,,
NCCOS(=O)(=O)O,inactive,inactive,inactive,,inactive,inactive,inactive,inactive,inactive,inactive,inactive,inactive,inactive,inactive,inactive,inactive,inactive
CCC(C)(C#N)N=NC(C)(C#N)CC (stereo unspecified),inactive,inactive,inactive,inactive,inactive,inactive,inactive,inactive,,inactive,inactive,inactive,inactive,inactive,inactive,inactive,
C#CCOC(=O)/C=C(C)/C=C/CC(C)CCCC(C)C (stereo unspecified),inactive,inactive,inactive,inactive,inactive,inactive,inactive,inactive,,inactive,,inactive,inactive,inactive,inactive,inactive,
C=CC1(C)OC(=O)N(c2cc(Cl)cc(Cl)c2)C1=O (stereo unspecified),inactive,inactive,21.6 µM (active),,inactive,inactive,inactive,inactive,,inactive,inactive,inactive,inactive,60.8 µM (active) and 54.5 µM (active),inactive,54.2 µM (active) and inactive,inactive
ClCCCCl,inactive,inactive,inactive,inactive,inactive,inactive,inactive,inactive,,inactive,inactive,inactive,inactive,inactive,inactive,inactive,
NNCc1ccccc1,inactive,inactive,inactive,inactive,inactive,inactive,inactive,inactive,inactive,,inactive,inactive,inactive,55.5 µM (active),inactive,,inactive
CN(C)CCN(C)C,inactive,27.2 µM (active),inactive,inactive,inactive,inactive,inactive,inactive,inactive,,inactive,inactive,inactive,inactive,inactive,,inactive
N#CN=C1SCCN1Cc1ccc(Cl)nc1,inactive,inactive,inactive,inactive,inactive,inactive,inactive,inactive,,inactive,inactive,inactive,inactive,,35.6 µM (active),,inactive
CC#Cc1cc(C)nc(Nc2ccccc2)n1,inactive,inactive,24.3 µM (active),inactive,inactive,inactive,inactive,inactive,inactive,,,inactive,inactive,30.6 µM (active),inactive,,inactive
Cc1cccc2sc3nncn3c12,inactive,inactive,inactive,,inactive,inactive,inactive,inactive,inactive,inactive,inactive,inactive,inactive,34.4 µM (active),39.9 µM (active),inactive,
CN1COCN(Cc2cnc(Cl)s2)/C1=N\[N+](=O)[O-],inactive,inactive,inactive,inactive,,inactive,inactive,inactive,inactive,,,inactive,inactive,inactive,inactive,inactive,inactive
CCOC(=O)NC(C)(C)Cc1ccc(Cl)cc1,inactive,inactive,inactive,inactive,inactive,inactive,,,inactive,inactive,,inactive,inactive,inactive,inactive,inactive,
ClCCCCCCCl,inactive,inactive,inactive,,inactive,inactive,inactive,inactive,inactive,inactive,inactive,inactive,inactive,inactive,inactive,inactive,inactive
